The list is not random: actives were taken first. Their share in the collection is about 3.6%.
D1 PAM = Potentiators of Human D1 Dopamine Receptor: qHTS; potentiation, % at 10 µM; HEK293 TREx D1 cells, calcium flux, dopamine EC20 potentiation; hit rate 0.036% among 360,000; D(1A) dopamine receptor (Homo sapiens), P21728; in the data active means potentiation above about 30%; further: 0% is about no effect
Target sequence (P21728 whole entry, looked up): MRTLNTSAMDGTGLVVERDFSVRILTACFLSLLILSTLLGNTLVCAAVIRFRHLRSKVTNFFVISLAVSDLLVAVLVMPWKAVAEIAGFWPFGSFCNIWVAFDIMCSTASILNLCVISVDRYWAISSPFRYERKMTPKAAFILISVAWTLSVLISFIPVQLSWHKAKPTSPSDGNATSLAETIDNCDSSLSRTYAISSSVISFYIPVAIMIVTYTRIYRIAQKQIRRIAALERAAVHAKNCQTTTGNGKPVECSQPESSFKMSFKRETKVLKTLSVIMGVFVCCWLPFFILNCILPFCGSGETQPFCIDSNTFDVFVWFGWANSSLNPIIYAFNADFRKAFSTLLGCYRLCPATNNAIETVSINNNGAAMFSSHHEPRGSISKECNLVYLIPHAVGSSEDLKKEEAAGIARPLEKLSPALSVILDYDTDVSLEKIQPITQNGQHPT
TRHR ag = qHTS for Small Molecule Agonists and Allosteric Enhancers of Human TRH Receptor: Primary Screen for Agonists. Thyrotropin-releasing hormone receptor (Homo sapiens), P34981. TRHR cells, calcium flux fluo-8, FDSS agonist mode. activation, % at 2 µM. hit rate 0.18% among 360,000; further: 0% is about no effect
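Steps: seed TRHR cells overnight; add fluo-8 no-wash Ca dye, RT 30 min–1.5 h; record 10 s baseline; pin-transfer compounds; monitor fluorescence 1 cycle/s for the agonist window. Calcium increases flag candidate agonists.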
D1 ag = Allosteric Agonists of the Human D1 Dopamine Receptor: qHTS | D(1A) dopamine receptor (Homo sapiens), P21728 | HEK293 T-REx D1 cells, calcium flux, agonist mode | activation, % at 2 µM | hit rate 1% among 360,000; further: 0% is about no effect
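Inducible HEK293 T-REx D1 cells, force-coupled to calcium signalling, were plated at 4000 cells/well with tetracycline and held overnight at 30 C. After no-wash calcium dye loading, compound-evoked calcium rise over 180 s flagged agonists.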
LDHA block = qHTS assay for inhibitors of human lactate dehydrogenase; L-lactate dehydrogenase A chain (Homo sapiens), P00338; purified LDHA, NADH/diaphorase-resazurin fluorescence; stronger effect = lower value; activity change, % (values are at about 110 or 230 µM); hit rate 0.15% among 480,000; AID 1347041, 2019; in the data active means activity change below about -30%;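 further: plate controls were DMSO wells for no effect and wells without enzyme for full effect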
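Enzyme activity of human lactate dehydrogenase 5 (2 nM; 0.06 mM NADH, 0.2 mM pyruvate, 5 min, RT) is measured via a resazurin/diaphorase fluorescence readout of residual NADH.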
TRHR PAM = qHTS for Small Molecule Agonists and Allosteric Enhancers of Human TRH Receptor: Primary Screen for Enhancers; TRHR cells, fluo-8 calcium fluorescence, EC20 TRH enhancement; enhancement, % at 2 µM; hit rate 0.66% among 360,000; AID 493056, 2011; in the data active means enhancement above about 30%; further: 0% is about no effect
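Enhancer read-out: after compound pinning and an initial kinetic agonist-mode read, an EC20 of TRH (10 nM final) was injected and fluo-8 calcium signal (Ex 480/Em 530) followed at 1 s/cycle for 100 cycles in TRHR-expressing cells.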
D1 antag = Antagonist of Human D 1 Dopamine Receptor: qHTS | hit rate 3.2% among 360,000 | AID 504652, 2011 | HEK293 TREx D1 cells, calcium flux, dopamine EC80; stronger effect = lower value | D(1A) dopamine receptor (Homo sapiens), P21728 | activity change, negative = inhibition, % at 10 µM; in the data active means activity change below about -30%; further: on the % scale 0 is the no-effect control and ±100 the full control effect
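Inducible Hek293 Trex D1 cells (tetracycline, overnight, 30 C). Calcium dye 30–90 min RT. Antagonist mode: EC80 dopamine added after 180 s compound read.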
Numbers without * were called inactive; x = no result given. Unless noted, no stated cut-off is given here; in the data, active means activation above about 30%; inactive means the rest.

SMILES	D1 PAM	TRHR ag	D1 ag	LDHA block	TRHR PAM	D1 antag
CCOc1cc(N2CCOCC2)c(OCC)cc1NC(=O)CCC1CCCC1	-6	0	2	19	-3	-31*
Cc1nn(-c2ccccc2)c(-n2cccc2)c1C(=O)NCCc1ccc(Cl)cc1	0	-1	68*	2	4	-29
COc1ccc(CN2CCN(Cc3c[nH]c4ccccc34)CC2)c(OC)c1	x	x	x	-33*	x	x
Cc1ccccc1-n1c(Cn2c(=O)sc3ccccc32)nnc1SCC(=O)N1CCOCC1	x	0	4	-5	3	-38*
COc1cc(NC(=O)CC(c2ccc(C)cc2)N2Cc3ccccc3C2=O)cc(OC)c1 (stereo unspecified)	-2	0	5	6	2	-9
Cc1cc(S(=O)(=O)NC[C@H]2O[C@@H](n3ccc(N)nc3=O)[C@H](O)[C@@H]2O)c(C)s1	x	x	x	-31*	x	x
COc1ccccc1NC(=O)CC1C(=O)NCCN1C(=O)Nc1ccc(Cl)c(Cl)c1 (stereo unspecified)	-5	1	4	3	-11	-30*
Cc1cc(C)n(-c2ccc(N3CCOCC3)nn2)n1	1	-2	5	-6	6	1
CC(C)c1ccc(/C=C/C(=O)NC2CC2)cc1	x	x	x	-5	x	x
CC(Oc1ccccc1Cl)C(=O)c1c[nH]c2ccccc12 (stereo unspecified)	x	x	x	1	x	x
CC(C)(C)C(=O)NC(=S)NNC(=O)c1sc2ccccc2c1Cl	56*	-2	446*	-7	4	46
O=C(NNC(=O)C1CC2CCC1C2)c1sc2ccccc2c1Cl (stereo unspecified)	-5	-1	3	-6	-6	-34*
Cc1nn2c(-c3cccc(NC(=O)c4ccco4)c3)nnc2c2ccccc12	2	-1	0	-19	13	3
CCOCCCNC(=O)Cn1nc(CC)n2c(cc3c(OC)cccc32)c1=O	-5	0	1	3	4	-30*
O=C(CCc1ccccc1)N/N=C/c1cc(Br)ccc1O	-3	0	29	-1	-1	-43*
Nc1c(C(=O)NCc2ccccc2)nnn1Cc1ccccc1	x	1	9	-8	34*	4
Clc1ccc2c(c1)CNc1c(ncnc1N1CCOCC1)O2	-9	-1	3	-11	0	-43*
Cc1cc(C)n(-c2nc3ccccc3nc2Nc2ccc(F)cc2C)n1	x	x	x	-4	x	x
Clc1cccc(-c2noc(-c3ccc[nH]3)n2)c1	x	x	x	-22	x	x
COc1ccc(/C=N/NC(=O)CNS(=O)(=O)c2ccccc2)cc1	-6	0	0	-7	6	-38*
COc1ccc(S(=O)(=O)N(CCc2ccccc2)CC(=O)Nc2cccc(OC)c2)cc1	0	0	31*	4	10	-31*
N#C/C(=C(/O)c1ccc(Cl)cc1)c1nc2ccccc2[nH]1	8	0	3	-14	-3	9
COc1ccc(-c2noc(N3CCC(C(=O)Nc4ccc(OC)cc4OC)CC3)n2)cc1	-14	0	9	-12	2	-31*
Cc1[nH]c2ccccc2c1CN1CCN(c2ccccn2)CC1	-9	0	6	-3	1	3
CCc1ccccc1NC(=O)N1CCC(CN2CCc3ccccc3C2)CC1	3	0	5	4	2	-4
COc1ccccc1N1CCN(C(CNC(=O)C(=O)NCc2ccc(F)cc2)c2cccnc2)CC1 (stereo unspecified)	-3	-1	33*	-16	-2	-2
O=C(NCCc1ccc(Cl)cc1)C1CCC(=O)N1Cc1ccccc1Cl (stereo unspecified)	1	0	5	-4	-14	1
Cc1ccc(CNC(=O)C(NS(=O)(=O)c2ccc3nc(C)sc3c2)C(C)C)cc1 (stereo unspecified)	-2	0	3	-3	4	2

Screens (PubChem)
